{"source": "PubChem BioAssay AID651871", "about": "(Sanford-Burnham Center for Chemical Genomics, 2012)", "note": "Several values for one entry are separate records, joined by “and”; a condition that tells them apart may be missing. Equal values may be shown once.", "data": [{"system": "H9c2", "test": "protection of cardiomyocytes from stress damage, SAR follow-up, cell-based, panel, H9c2 and HL-1, ATP luminescence, set 2 (AID 651871);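 further: cells exposed to stressor for 2 h before ATP readout; reference of the scale not given here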", "conditions": "H9c2/HL-1 cardiomyocytes, 2-deoxyglucose stress, with 2-deoxyglucose; run 12, at 79 µM (top of the series)", "values": [{"compound": "COc1ccc2c(c1OC)C(=O)N1c3ccccc3C(=O)N(Cc3cccc(Cl)c3Cl)C21", "note": "(stereo not drawn)", "activity (protection/inhibition)": "79.7% and 81.4% and -3.37%"}, {"compound": "CCOC(=O)c1cccc(NC(=O)CNC(=O)c2cc(-c3cc(OC)c(OC)c(OC)c3)nc3ccccc23)c1", "activity (protection/inhibition)": "86.3%"}, {"compound": "COc1ccc2nc(-c3cc(OC)c(OC)c(OC)c3)cc(C(=O)NCC(=O)Nc3ccc(C(C)=O)cc3)c2c1", "activity (protection/inhibition)": "79.9%"}]}]}
